How the values were obtained:
Assay in all cases: DAPPL (digital affinity profiling via proximity ligation, sequencing); 10 mM Tris-HCl pH 7.5, 50 mM NaCl, 1 mM DTT, 4% glycerol, room temperature, 30 min; GST-TFs on glutathione beads, 16-mer random dsDNA library, 0.1% formaldehyde crosslink after washing; high values mean tight binding
FLI1 = biological target: T1, FLI1 (Homo sapiens, UniProt Q01543 1-452); details: protein: recombinant; tags: N-terminal GST; dsDNA, one strand shown
T1 sequence: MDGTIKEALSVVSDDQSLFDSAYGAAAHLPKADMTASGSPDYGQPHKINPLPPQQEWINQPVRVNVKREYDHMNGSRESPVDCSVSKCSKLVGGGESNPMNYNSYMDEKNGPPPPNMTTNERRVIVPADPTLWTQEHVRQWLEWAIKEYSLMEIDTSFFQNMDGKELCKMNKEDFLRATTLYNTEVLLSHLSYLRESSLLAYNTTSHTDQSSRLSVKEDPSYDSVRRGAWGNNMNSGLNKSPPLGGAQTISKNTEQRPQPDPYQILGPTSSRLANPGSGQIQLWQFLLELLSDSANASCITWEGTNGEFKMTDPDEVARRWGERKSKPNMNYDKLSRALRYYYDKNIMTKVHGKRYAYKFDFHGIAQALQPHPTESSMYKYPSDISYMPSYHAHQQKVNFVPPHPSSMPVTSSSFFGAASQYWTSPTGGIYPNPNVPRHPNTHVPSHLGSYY
In short: (§1)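 After expression in yeast as GST fusions, human transcription factors were bound to glutathione beads, DNA-barcoded and mixed with a tag-only sample. The pools were incubated with 200 nmole of a 16-mer random double-stranded DNA library in Tris/NaCl/DTT/glycerol buffer (30 min, room temperature), washed and crosslinked with 0.1% formaldehyde. Proximity ligation with BsaI/T4 ligase ran for 1 h at 37 °C, before PCR amplification and sequencing on an Illumina NextSeq500. Binding signal is a hexamer's read frequency for a factor divided by its frequency for the tag-only sample.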

ELK1 = biological target: T2, ELK1 (Homo sapiens, UniProt P19419 1-428); details: protein: recombinant; tags: N-terminal GST; dsDNA, one strand shown
T2 sequence: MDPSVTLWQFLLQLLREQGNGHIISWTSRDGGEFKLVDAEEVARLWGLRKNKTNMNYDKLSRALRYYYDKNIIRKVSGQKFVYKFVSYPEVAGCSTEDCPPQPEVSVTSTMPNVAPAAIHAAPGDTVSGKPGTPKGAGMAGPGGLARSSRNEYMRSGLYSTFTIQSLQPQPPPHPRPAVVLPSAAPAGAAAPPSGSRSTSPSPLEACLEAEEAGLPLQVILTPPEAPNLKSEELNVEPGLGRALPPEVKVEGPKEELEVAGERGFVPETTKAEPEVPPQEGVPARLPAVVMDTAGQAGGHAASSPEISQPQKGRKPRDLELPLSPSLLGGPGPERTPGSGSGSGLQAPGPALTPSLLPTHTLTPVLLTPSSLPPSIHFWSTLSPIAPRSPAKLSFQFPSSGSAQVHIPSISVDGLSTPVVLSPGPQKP
In short: as §1

GABPA = biological target: T3, GABPA (Homo sapiens, UniProt Q06546 1-454); details: protein: recombinant; tags: N-terminal GST; dsDNA, one strand shown
T3 sequence: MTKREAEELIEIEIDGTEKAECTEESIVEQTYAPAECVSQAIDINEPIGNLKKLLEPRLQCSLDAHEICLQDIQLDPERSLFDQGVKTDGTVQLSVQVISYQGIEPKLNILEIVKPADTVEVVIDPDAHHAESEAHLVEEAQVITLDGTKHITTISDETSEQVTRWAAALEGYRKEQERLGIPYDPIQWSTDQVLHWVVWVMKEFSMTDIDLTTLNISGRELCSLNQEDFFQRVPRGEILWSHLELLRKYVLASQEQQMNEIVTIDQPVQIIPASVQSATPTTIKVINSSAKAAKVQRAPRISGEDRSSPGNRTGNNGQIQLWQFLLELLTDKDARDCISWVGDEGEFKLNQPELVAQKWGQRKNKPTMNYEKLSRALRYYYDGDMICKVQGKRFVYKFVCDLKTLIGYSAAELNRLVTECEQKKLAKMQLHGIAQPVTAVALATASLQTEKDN
In short: as §1

ERG = biological target: T4, ERG (Homo sapiens, UniProt P11308 1-479); details: protein: recombinant; tags: N-terminal GST; dsDNA, one strand shown
T4 sequence: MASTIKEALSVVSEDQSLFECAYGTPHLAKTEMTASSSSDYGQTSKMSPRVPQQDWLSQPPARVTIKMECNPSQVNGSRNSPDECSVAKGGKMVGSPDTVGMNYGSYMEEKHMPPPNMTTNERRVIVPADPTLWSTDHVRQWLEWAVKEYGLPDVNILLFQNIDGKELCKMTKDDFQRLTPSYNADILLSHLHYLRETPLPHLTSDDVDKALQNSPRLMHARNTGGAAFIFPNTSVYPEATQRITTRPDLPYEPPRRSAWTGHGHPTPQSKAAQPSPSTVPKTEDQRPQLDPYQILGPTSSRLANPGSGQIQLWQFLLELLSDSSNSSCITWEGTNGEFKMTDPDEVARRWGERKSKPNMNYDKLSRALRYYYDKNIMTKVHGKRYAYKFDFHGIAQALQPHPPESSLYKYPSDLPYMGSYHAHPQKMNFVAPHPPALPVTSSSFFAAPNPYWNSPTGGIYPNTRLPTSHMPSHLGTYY
In short: as §1

ELF1 = ELF1 (Homo sapiens, UniProt P32519 1-619); details: protein: recombinant; tags: N-terminal GST; dsDNA, one strand shown
In short: as §1

EHF = biological target: T5, EHF (Homo sapiens, UniProt Q9NZC4 1-300); details: protein: recombinant; tags: N-terminal GST; dsDNA, one strand shown
T5 sequence: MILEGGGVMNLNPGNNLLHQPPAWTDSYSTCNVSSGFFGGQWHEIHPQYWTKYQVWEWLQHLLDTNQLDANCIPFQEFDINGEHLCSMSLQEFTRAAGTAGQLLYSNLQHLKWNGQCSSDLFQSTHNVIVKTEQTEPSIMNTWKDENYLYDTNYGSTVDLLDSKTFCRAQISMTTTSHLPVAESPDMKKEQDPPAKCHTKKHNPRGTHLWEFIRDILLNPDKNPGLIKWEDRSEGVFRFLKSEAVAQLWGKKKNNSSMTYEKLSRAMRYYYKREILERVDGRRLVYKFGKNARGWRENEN
In short: as §1

SPI1 = SPI1 (Homo sapiens, UniProt P17947 1-270); details: protein: recombinant; tags: N-terminal GST; dsDNA, one strand shown
In short: as §1

ELK3 = biological target: T6, ELK3 (Homo sapiens, UniProt P41970 1-407); details: protein: recombinant; tags: N-terminal GST; dsDNA, one strand shown
T6 sequence: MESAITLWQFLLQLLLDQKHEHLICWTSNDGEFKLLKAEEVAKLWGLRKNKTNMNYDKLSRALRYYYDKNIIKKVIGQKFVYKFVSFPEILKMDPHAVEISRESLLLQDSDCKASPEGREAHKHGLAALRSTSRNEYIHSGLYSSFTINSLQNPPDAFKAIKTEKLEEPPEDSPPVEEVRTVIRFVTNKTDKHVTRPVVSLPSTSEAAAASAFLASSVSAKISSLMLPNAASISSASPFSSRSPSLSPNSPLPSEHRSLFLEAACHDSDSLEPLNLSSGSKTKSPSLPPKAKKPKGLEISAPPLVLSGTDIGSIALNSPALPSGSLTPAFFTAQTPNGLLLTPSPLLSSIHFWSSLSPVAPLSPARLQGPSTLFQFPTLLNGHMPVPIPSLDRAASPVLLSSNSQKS
In short: as §1

ETV5 = ETV5 (Homo sapiens, UniProt P41161 1-510); details: protein: recombinant; tags: N-terminal GST; dsDNA, one strand shown
In short: as §1

HSF1 = HSF1 (Homo sapiens, UniProt Q00613 1-529); details: protein: recombinant; tags: N-terminal GST; chain copies: 3; dsDNA, one strand shown
In short: as §1

SPIC = biological target: T7, SPIC (Homo sapiens, UniProt Q8N5J4 1-248); details: protein: recombinant; tags: N-terminal GST; dsDNA, one strand shown
T7 sequence: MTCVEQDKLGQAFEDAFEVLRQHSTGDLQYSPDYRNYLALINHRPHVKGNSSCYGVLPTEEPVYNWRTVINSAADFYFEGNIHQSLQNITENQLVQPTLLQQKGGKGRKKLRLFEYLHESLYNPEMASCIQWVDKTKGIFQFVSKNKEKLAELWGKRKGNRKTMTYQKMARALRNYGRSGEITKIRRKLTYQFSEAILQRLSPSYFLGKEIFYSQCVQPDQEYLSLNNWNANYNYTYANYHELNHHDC
In short: as §1

ELF4 = ELF4 (Homo sapiens, UniProt Q99607 1-663); details: protein: recombinant; tags: N-terminal GST; dsDNA, one strand shown
In short: as §1

ELK4 = biological target: T8, ELK4 (Homo sapiens, UniProt P28324-2 1-405); details: protein: recombinant; tags: N-terminal GST; dsDNA, one strand shown
T8 sequence: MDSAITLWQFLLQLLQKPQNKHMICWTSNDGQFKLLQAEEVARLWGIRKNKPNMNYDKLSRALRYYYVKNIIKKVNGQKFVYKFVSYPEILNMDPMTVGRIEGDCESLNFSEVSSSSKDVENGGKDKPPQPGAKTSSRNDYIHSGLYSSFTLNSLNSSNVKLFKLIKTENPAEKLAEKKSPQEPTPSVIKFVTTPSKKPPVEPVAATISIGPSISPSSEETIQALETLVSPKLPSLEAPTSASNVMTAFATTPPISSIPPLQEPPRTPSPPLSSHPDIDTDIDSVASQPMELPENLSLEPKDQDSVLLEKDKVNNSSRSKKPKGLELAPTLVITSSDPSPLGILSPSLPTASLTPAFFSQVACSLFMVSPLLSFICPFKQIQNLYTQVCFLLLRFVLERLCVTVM
In short: as §1

ELF3 = biological target: T9, ELF3 (Homo sapiens, UniProt P78545 1-371); details: protein: recombinant; tags: N-terminal GST; dsDNA, one strand shown
T9 sequence: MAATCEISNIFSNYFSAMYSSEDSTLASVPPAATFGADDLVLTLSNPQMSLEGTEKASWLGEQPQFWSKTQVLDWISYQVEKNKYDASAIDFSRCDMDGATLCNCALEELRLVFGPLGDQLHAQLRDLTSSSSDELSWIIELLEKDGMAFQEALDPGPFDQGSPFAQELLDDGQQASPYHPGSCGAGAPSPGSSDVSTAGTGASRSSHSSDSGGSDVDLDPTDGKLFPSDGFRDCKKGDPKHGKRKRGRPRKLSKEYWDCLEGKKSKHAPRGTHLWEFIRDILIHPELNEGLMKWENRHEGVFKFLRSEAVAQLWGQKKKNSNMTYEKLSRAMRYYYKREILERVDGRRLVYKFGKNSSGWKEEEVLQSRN
In short: as §1

CRX = CRX (Homo sapiens, UniProt O43186 1-299); details: protein: recombinant; tags: N-terminal GST; dsDNA, one strand shown
In short: as §1

SPIB = SPIB (Homo sapiens, UniProt Q01892 1-262); details: protein: recombinant; tags: N-terminal GST; dsDNA, one strand shown
In short: as §1

ETV2 = biological target: T10, ETV2 (Homo sapiens, UniProt O00321 1-342); details: protein: recombinant; tags: N-terminal GST; dsDNA, one strand shown
T10 sequence: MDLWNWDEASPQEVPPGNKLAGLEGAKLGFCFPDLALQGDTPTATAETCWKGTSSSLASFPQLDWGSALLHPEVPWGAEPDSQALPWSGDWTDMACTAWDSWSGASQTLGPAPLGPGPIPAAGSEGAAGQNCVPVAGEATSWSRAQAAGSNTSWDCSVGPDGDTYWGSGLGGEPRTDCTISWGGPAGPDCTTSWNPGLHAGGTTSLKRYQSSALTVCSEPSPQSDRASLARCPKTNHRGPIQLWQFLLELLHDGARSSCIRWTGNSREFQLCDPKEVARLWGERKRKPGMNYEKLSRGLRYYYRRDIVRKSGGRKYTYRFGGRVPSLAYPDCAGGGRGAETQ
In short: as §1

ETV1 = ETV1 (Homo sapiens, UniProt P50549 1-477); details: protein: recombinant; tags: N-terminal GST; dsDNA, one strand shown
In short: as §1

Chain of CRX (O43186 whole entry): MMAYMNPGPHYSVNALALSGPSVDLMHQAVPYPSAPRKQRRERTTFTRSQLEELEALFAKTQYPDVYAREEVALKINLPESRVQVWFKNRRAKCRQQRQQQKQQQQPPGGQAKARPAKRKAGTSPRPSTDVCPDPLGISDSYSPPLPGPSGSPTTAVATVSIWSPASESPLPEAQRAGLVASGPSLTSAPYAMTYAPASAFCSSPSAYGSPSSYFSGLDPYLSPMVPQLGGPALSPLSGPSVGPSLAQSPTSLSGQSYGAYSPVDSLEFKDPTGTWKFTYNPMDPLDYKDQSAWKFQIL
Chain of ELF4 (Q99607 whole entry): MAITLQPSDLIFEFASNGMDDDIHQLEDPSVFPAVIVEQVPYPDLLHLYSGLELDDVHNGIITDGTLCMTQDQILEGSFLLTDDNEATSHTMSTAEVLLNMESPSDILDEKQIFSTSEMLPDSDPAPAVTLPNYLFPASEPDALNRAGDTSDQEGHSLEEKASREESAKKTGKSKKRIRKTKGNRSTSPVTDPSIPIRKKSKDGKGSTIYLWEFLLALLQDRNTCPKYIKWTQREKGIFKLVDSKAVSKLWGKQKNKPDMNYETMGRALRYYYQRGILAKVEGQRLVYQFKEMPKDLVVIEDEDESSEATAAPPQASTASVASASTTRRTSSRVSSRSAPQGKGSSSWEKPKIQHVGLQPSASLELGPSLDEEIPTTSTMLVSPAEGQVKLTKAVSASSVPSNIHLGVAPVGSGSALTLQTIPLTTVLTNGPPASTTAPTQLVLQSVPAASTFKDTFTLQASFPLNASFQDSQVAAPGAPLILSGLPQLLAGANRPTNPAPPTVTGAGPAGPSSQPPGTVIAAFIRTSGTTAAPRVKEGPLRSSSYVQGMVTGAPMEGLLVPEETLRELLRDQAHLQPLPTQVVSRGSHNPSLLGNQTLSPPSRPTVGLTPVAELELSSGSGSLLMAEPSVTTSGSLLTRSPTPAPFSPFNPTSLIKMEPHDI
Chain of ELF1 (P32519 whole entry): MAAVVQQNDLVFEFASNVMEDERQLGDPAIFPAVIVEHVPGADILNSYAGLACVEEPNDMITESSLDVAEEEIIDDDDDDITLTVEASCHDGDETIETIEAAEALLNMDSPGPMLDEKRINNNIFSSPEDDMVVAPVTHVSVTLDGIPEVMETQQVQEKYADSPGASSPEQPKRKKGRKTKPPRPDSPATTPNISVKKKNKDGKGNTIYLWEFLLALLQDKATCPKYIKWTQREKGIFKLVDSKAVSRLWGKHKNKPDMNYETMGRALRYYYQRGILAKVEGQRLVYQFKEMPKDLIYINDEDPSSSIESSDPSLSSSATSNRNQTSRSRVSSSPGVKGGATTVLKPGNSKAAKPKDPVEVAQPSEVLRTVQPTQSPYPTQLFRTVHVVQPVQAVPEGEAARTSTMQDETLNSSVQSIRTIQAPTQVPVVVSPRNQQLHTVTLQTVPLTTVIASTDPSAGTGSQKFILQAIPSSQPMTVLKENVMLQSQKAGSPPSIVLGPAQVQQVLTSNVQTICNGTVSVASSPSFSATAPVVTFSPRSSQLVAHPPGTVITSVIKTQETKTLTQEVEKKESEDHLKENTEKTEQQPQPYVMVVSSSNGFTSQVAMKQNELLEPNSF
Chain of HSF1 (Q00613 whole entry): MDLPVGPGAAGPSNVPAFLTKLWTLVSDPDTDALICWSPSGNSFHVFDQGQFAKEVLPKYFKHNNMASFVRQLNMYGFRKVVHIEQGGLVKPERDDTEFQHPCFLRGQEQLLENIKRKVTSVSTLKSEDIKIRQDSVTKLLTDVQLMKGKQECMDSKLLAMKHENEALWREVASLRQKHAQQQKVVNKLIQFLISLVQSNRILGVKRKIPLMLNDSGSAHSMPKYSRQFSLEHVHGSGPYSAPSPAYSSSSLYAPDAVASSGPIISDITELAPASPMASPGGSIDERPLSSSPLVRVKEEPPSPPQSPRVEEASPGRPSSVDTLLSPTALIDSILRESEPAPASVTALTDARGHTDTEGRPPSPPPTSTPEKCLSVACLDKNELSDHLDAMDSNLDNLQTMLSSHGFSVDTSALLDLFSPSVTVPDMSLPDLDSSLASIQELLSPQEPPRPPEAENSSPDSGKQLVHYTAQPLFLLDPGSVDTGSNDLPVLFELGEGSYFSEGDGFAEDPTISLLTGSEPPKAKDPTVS
Chain of ETV5 (P41161 whole entry): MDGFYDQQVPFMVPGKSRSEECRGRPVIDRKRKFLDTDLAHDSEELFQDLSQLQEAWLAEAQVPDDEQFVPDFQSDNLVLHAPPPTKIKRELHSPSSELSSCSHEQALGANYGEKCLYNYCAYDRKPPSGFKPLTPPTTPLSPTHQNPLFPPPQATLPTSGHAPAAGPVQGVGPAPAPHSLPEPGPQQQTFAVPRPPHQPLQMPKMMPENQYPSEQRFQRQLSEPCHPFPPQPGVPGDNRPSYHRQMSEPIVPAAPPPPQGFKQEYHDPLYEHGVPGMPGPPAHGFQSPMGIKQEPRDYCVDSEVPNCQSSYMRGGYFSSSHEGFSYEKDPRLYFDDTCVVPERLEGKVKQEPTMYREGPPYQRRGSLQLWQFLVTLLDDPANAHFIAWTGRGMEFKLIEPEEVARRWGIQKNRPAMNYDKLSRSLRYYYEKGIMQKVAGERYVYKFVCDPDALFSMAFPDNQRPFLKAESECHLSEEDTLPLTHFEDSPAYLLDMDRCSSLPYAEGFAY
Chain of SPIB (Q01892 whole entry): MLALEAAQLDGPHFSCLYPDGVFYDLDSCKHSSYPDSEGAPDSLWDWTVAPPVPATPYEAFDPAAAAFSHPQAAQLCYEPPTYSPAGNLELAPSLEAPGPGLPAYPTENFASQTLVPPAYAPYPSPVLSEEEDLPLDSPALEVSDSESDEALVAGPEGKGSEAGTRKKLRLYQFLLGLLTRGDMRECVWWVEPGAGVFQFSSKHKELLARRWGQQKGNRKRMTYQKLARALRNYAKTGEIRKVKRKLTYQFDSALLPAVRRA
Chain of ETV1 (P50549 whole entry): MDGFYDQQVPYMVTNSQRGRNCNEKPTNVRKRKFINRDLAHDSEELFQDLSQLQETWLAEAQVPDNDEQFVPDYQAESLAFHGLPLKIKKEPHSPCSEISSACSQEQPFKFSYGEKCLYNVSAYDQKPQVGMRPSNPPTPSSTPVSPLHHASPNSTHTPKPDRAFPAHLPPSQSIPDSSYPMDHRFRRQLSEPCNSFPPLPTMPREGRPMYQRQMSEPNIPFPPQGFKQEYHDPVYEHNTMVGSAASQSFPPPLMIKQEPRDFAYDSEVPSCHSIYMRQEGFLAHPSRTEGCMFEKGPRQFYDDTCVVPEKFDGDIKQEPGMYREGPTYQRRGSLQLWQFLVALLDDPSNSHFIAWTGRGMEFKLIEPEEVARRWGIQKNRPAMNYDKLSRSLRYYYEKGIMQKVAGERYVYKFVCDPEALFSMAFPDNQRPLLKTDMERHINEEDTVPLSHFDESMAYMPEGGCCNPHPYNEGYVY

Sequence	binding signal (FLI1)	binding signal (ELK1)	binding signal (GABPA)	binding signal (ERG)	binding signal (ELF1)	binding signal (EHF)	binding signal (SPI1)	binding signal (ELK3)	binding signal (ETV5)	binding signal (HSF1)	binding signal (SPIC)	binding signal (ELF4)	binding signal (ELK4)	binding signal (ELF3)	binding signal (CRX)	binding signal (SPIB)	binding signal (ETV2)	binding signal (ETV1)
ATGAAG	1.1 fold enrichment (6-mer frequency, TF over GST control)	1.1 fold enrichment (6-mer frequency, TF over GST control)	1.04 fold enrichment (6-mer frequency, TF over GST control)	1.1 fold enrichment (6-mer frequency, TF over GST control)	1.04 fold enrichment (6-mer frequency, TF over GST control)	1.06 fold enrichment (6-mer frequency, TF over GST control)	1.05 fold enrichment (6-mer frequency, TF over GST control)	1.05 fold enrichment (6-mer frequency, TF over GST control)	1.01 fold enrichment (6-mer frequency, TF over GST control)	1.07 fold enrichment (6-mer frequency, TF over GST control)	1.14 fold enrichment (6-mer frequency, TF over GST control)	1.08 fold enrichment (6-mer frequency, TF over GST control)	1.17 fold enrichment (6-mer frequency, TF over GST control)	1.02 fold enrichment (6-mer frequency, TF over GST control)	1.04 fold enrichment (6-mer frequency, TF over GST control)			
CTGTAA	1.06 fold enrichment (6-mer frequency, TF over GST control)		1.07 fold enrichment (6-mer frequency, TF over GST control)		1.12 fold enrichment (6-mer frequency, TF over GST control)	1.09 fold enrichment (6-mer frequency, TF over GST control)	1.11 fold enrichment (6-mer frequency, TF over GST control)	1.24 fold enrichment (6-mer frequency, TF over GST control)	1.05 fold enrichment (6-mer frequency, TF over GST control)	1.09 fold enrichment (6-mer frequency, TF over GST control)	1.24 fold enrichment (6-mer frequency, TF over GST control)	1.06 fold enrichment (6-mer frequency, TF over GST control)	1.09 fold enrichment (6-mer frequency, TF over GST control)		1.25 fold enrichment (6-mer frequency, TF over GST control)	1.04 fold enrichment (6-mer frequency, TF over GST control)	1.21 fold enrichment (6-mer frequency, TF over GST control)	1 fold enrichment (6-mer frequency, TF over GST control)
